Among all 330,000 compounds or so, about 5,800 (1.8%) were called active. The entries come from a sample that favours actives as a whole. Unmarked numbers belong to inactive results.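 How the source made its calls: active means inhibition above about 50% at the single tested dose (limit read from the data); inactive means the rest.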
target: Sentrin-specific protease 6 (Homo sapiens) (UniProt Q9GZR1); experiment: SENP6 protease inhibitors, primary screen, biochemical, luminescence, uHTS (AID 2599); conditions: Recombinant SENP6 catalytic domain, aminoluciferin luminescence; at 10 µM; stronger effect = higher value;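 further: plate controls were DMSO wells with enzyme for no effect and DMSO wells lacking enzyme for full effect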
Sequence (Q9GZR1 628-1112 limits assumed): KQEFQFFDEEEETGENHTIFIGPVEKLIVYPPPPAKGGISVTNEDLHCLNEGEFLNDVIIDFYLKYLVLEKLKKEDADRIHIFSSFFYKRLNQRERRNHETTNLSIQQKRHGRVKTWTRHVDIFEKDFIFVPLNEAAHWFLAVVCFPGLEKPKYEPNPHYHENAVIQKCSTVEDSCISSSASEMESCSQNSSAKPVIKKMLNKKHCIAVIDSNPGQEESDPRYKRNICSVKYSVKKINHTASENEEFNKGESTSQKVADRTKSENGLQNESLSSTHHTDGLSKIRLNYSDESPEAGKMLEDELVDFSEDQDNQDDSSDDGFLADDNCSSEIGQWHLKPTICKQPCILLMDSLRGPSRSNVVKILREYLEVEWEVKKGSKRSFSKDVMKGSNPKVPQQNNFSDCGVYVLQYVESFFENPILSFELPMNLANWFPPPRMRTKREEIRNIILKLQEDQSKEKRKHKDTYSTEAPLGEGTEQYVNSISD

SMILES	inhibition
Cc1ccc(C23CC4CC(CC(C(=O)NCC(=O)O)(C4)C2)C3)cc1	-30.4%
O=C(Nc1ccccc1)O/N=C1/CCCc2occc21	-12.8%
Nc1ccccc1/C=N\N=C/c1ccccc1N	60.6% (active)
COc1ccccc1-c1nnc(NC(=O)c2ccc3ncsc3c2)o1	-1.73%
COc1cc(/C=N/Nc2nc3ccccc3s2)ccc1O	85.4% (active)
COc1ccc(N2CCN(C(=O)c3ccc4c(Cl)c5c(nc4c3)CCCC5)CC2)cc1	-0.317%
O=C(COC(=O)c1n[nH]c2ccccc12)Nc1ccccc1Br	-4.53%
CC(=O)c1sc(NC(=O)c2ccc(C)cc2)nc1C	62% (active)
C=CCN(c1ccc(C(=O)Nc2cc(C)cc(C)c2)cc1)S(C)(=O)=O	7.58%
Nc1ccc(-c2nnc(-c3ccccc3)o2)cc1	61.5% (active)
COc1ccccc1-n1nnnc1S(=O)(=O)Cc1ccc(Cl)cc1	-13.9%
COc1ccc(CNC(=O)Cc2ccc(-c3ccccc3)cc2)cc1OC	-23.6%
COc1cc(/C=C2\Oc3ccc(C#Cc4ccc(O)cc4)cc3C2=O)cc(OC)c1	-11.5%
COC1=C(N2CCOCC2)C(=O)c2ccccc2C1=O	44.9%
COc1ccc2nc(Nc3nc4cc5c(cc4s3)OCCO5)sc2c1	70.8% (active)
CN1C(=O)c2cccc3c(N)ccc(c23)C1=O	-16.2%
CCOC(=O)c1cnc2sccn2c1=O	-5.45%
CCN(CC)c1ccc(C(=O)OCC(=O)c2ccco2)cc1	-14.3%
O=C(O)c1ccc(/C=N/Nc2nc(N3CCCCC3)nc(N3CCCCC3)n2)cc1	-7.28%
O=C(COC(=O)Cn1[nH]c(=O)c2ccccc2c1=O)Nc1ncc(Cl)cc1Cl	-4.87%
Cc1ccc(CNC(=O)CC2Sc3ccccc3NC2=O)cc1 (configuration not stated)	-4.12%

SMILES	inhibition
COC(=O)c1scc(S(=O)(=O)C(C)(C)C)c1-n1cccc1	-3.91%
O=[N+]([O-])c1ccccc1SNc1ccccn1	-6.35%
CN(CC(=O)Nc1ccc(Cl)cc1)C(=O)CNC(=O)c1ccc2ccccc2c1	64.9% (active)
CC(=O)N(C1=C(Cl)C(=O)c2ccccc2C1=O)c1ccc(C(=O)O)cc1	81.4% (active)
Cc1ccc(SCC(=O)Nc2ncc(C)s2)cc1	-5.14%
Cc1ccc(S(=O)(=O)N(C)CC(=O)OCC(=O)N2CC(=O)Nc3ccccc32)cc1	-8.14%
O=C(Nc1ccc(NC(=O)c2cccs2)cn1)c1ccco1	22%
CC(Oc1cccc(Cl)c1)C(=O)NC1CC(C)(C)NC(C)(C)C1 (configuration not stated)	0.854%
Cc1ccc(C(=O)CNc2ccc(F)cc2)cc1	6.04%
CCC1(CC)NC(=O)N(CC(=O)OCC(=O)c2cc(C)c(C)cc2C)C1=O	-10.6%
COc1ccccc1C(=O)NNC(=O)c1ccc(NC(=O)c2ccccc2)cc1	5.14%
Cc1ccc(SC(CC(=O)c2ccc(C(C)(C)C)cc2)C(=O)O)cc1 (configuration not stated)	-11.7%
N#CCc1c(C#N)c(N)nc(N2CCCC2)c1C#N	-5.83%
O=C(c1ccc(CSc2ccccc2)cc1)N1CCCCCC1	80.6% (active)
CCc1ccc2oc(-c3ccc(N)cc3)nc2c1	96.1% (active)
CCOC(=O)C1(Cc2ccccc2C)CCCN(C(=O)CCc2c(C)noc2C)C1 (configuration not stated)	9.37%
COc1ccccc1NC(=O)CCSc1nnc(-c2ccc(O)cc2)o1	-8.69%
CC(OC(=O)Cc1ccc(F)cc1)C(=O)N1CCc2ccccc21 (configuration not stated)	8.22%
CCn1c(=S)sc2c(=O)n(CC(=O)Nc3cccc(Br)c3)c(C)nc21	3.55%
Fc1ccc(COc2ccc(-c3nnco3)cc2)cc1	61.6% (active)
c1ccc(-c2cc(-c3ccccc3)[nH]n2)cc1	59.9% (active)

SMILES	inhibition
Cc1cc(NC(=O)CN2C(=O)NC(CC(C)C)C2=O)no1 (configuration not stated)	-8.76%
CCN1C(=O)c2cccc3c(S(=O)(=O)Nc4ccccc4O)ccc1c23	-9.84%
O=C(O)CC(Cn1cnnn1)c1ccccc1 (configuration not stated)	-0.459%
O=C(Cc1ccc(Cl)cc1)NCc1nc(-c2ccccc2)no1	-9.63%
N=c1c2c3c(sc2nc2n1CCCCC2)CCCC3	64.2% (active)
Cc1cc(N/C=C\C(=O)c2ccc(Cl)c(Cl)c2)no1	-3.41%
COC(=O)c1sc(NC(=S)NC(=O)c2ccc(C)cc2)nc1C	-20%
CCCN1C(=O)C(Cc2nc3ccccc3c(=O)n2-c2ccccc2)c2cc(C)ccc21 (configuration not stated)	-13.2%
COc1ccc(CN(C)C(=O)Cc2ccsc2)c(OC)c1OC	-22.6%
C/C(N)=C(\C#N)C(=O)NCCc1ccccn1	-4.65%
N/C(=N\OC(=O)c1ccc2c(c1)OCO2)c1ccc(Br)cc1	46%
COc1ccc(C(=O)Nc2ccc(C3(C#N)CCCC3)cc2)cc1OC	96.3% (active)
COc1ccc(CCNC(=O)COC(=O)Cc2ccccc2F)cc1	0.819%
CC(C)NC(=S)Nc1cccc2cnccc12	5.39%
CCSC1=NCCN1S(=O)(=O)c1ccc(F)cc1	-6.19%
O=S(=O)(c1ccc(Br)c2ccccc12)N1CCOCC1	-3.67%
CC(C)c1cc(C(=O)N/N=C/C(Br)=C/c2ccccc2)n[nH]1	2.83%
CC(NC(=O)Nc1cccc([N+](=O)[O-])c1)c1ccc2c(c1)OCO2 (configuration not stated)	-3.48%
CC1CCCC(C)N1C(=O)COC(=O)COc1ccccc1C#N (configuration not stated)	-21.9%
CN1CCNC(=O)C1CC(=O)N1CC=C(c2ccc(F)cc2)CC1 (configuration not stated)	4.55%
